# Reference: PubChem BioAssay (NCATS)
# Results filed as inconclusive are left out. A number with no mark means an inactive call. Calls follow the shape of the dose curve; as a rule, active = well fitted cell-killing curve with a large enough effect; inconclusive = small, poorly fitted or top-dose-only effect, or effect the other way; inactive = flat fitted curve, though single readings scatter.
# Tested on: CASKI
# Assay: Primary qHTS to identify gynecologic anti-cancer compounds using libraries of approved drugs and bioactive compounds (AID 1345084); also: nearly all actives have a fitted effect of over 55% in size
# Conditions: Gynecologic cancer cell panel viability, ATPlite luminescence, 48 h; series mostly up to 57.5 µM; activity change, negative = cytotoxicity: at the top concentration
# How it was run: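 Cytotoxicity screen measuring ATP content by luciferase luminescence. Each compound is applied at five concentrations for 48 h at 37 C with 5% CO2.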
# % is scaled to controls: 0 for no effect and ±100 for the full control effect.
row,SMILES,"activity change, negative = cytotoxicity"
1,CC(=O)OCC(=O)O[C@@H]1[C@H]2[C@@H](OC(=O)c3ccccc3)[C@@H](C)C[C@]2(O)[C@H](OC(C)=O)C2(C)[C@H]3CC(C)(C)C(=O)[C@@H]3CC1(OC(C)=O)[C@@H]2OC(C)=O (some centres undefined),12.7% [at 25.3 µM]
2,CC1(O)CCC2C(C(=O)O)=COC(OC3OC(CO)C(O)C(O)C3OC(=O)/C=C/c3ccc(O)cc3)C21 (centres undefined),0.915% [at 25.3 µM]
3,CC(=O)NC(CCC(=O)O)C(=O)NCCc1ccc(O)cc1 (centres undefined),17.1%
4,COC(=O)C1C(c2ccc(O)cc2)C(C(=O)OC)C1c1ccc(O)cc1 (centres undefined),4.68% [at 38.5 µM]
5,C=C(C)C(=O)O[C@H]1C[C@@](C)(OC(C)=O)[C@@]2(O)CC[C@@](C)(O)[C@H](OC(C)=O)[C@@]23OC(=O)C(COC)=C13,9.96% [at 25.3 µM]
6,CC1(C)CC(=O)N(CCCCN2CCN(c3ncccn3)CC2)C(=O)C1,18.5%
7,COc1ccc2c(c1)OC[C@]1(O)c3cc4c(cc3O[C@H]21)OCO4,-0.493% [at 38.5 µM]
8,CC(CCC1(O)OC2CC3C4CCC5CC(O[C@@H]6O[C@H](CO)[C@@H](O)[C@H](O)[C@H]6O[C@@H]6OC[C@@H](O)[C@H](O)[C@H]6O)C(O)CC5(C)C4CCC3(C)C2C1C)CO[C@@H]1O[C@H](CO)[C@@H](O)[C@H](O)[C@H]1O (some centres undefined),14.6% [at 11.6 µM]
9,COc1cc(CCc2ccccc2)c(C(=O)O)c2c1CC(C(C)(C)O)O2 (centres undefined),3.45% [at 38.5 µM]
10,CCCC1=CC2=C(CO1)C(=O)C(C)(OC(=O)c1c(C)cc(OC)cc1O)C(O)C2 (centres undefined),16% [at 25.3 µM]
11,C[C@@H]1O[C@@H](O[C@@H]2[C@@H](O)[C@H](O[C@@H]3[C@@H](O)[C@@H](O)[C@H](O[C@H]4[C@H](OC(=O)[C@]56CCC(C)(C)C[C@H]5C5=CCC7[C@@]8(C)C[C@H](O)[C@H](O[C@@H]9O[C@@H](C)[C@H](O)[C@@H](O)[C@H]9O)[C@@](C)(CO)C8CC[C@@]7(C)[C@]5(C)C[C@H]6O)O[C@H](C)[C@H](O)[C@@H]4O)O[C@H]3C)OC[C@H]2O)[C@H](O)[C@H](O)[C@H]1O (some centres undefined),0.934% [at 6.55 µM]
12,CCS(=O)(=O)N1CCC([C@@H](C)n2c(C)c(C(=O)NCc3c(OC)cc(C)[nH]c3=O)c3ccccc32)CC1,8.99%
13,C/C=C1\[C@H](O[C@@H]2O[C@H](CO)[C@@H](O)[C@H](O)[C@H]2O)OC=C(C(=O)OC)[C@H]1CC(=O)OC,-13.3% [at 25.3 µM]
14,O=C(O[C@H]1[C@@H]2C[C@@H]3OC[C@@](O)([C@H]2[C@H](O[C@@H]2O[C@H](CO)[C@@H](O)[C@H](O)[C@H]2O)O3)[C@@H]1O)c1ccccc1,14.8% [at 25.3 µM]
15,CC1CCC2C(C)(C)C(O)CCC2(C)C12Cc1c(O)cc3c(c1O2)C(N)=NC3 (centres undefined),16.5% [at 38.5 µM]
16,C=CC(C)(C)O[C@@H]1O[C@H](CO[C@@H]2OC[C@](O)(CO)[C@H]2O)[C@@H](O)[C@H](O)[C@H]1O,2.38% [at 38.5 µM]
17,CCCC(N[C@@H](C)C(=O)N1[C@H](C(=O)O)C[C@@H]2CCCC[C@@H]21)C(=O)OCC (some centres undefined),29%
18,O=C(O)c1ccc(CCCc2ccc(OCCc3ccc(F)cc3)cc2)o1,1.2%
19,Cc1[nH]cnc1C1CCN(c2nc3cccc4c3n2CCC4=O)CC1,23.6%
20,C[C@@H]1O[C@@H](O[C@@H]2[C@@H](O)[C@H](O[C@@H]3[C@@H](O)[C@@H](O)[C@H](O[C@H]4[C@H](OC(=O)[C@]56CCC(C)(C)C[C@H]5C5=CCC7[C@@]8(C)C[C@H](O)[C@H](O[C@@H]9O[C@H](C(=O)O)[C@@H](O)[C@H](O)[C@H]9O)[C@@](C)(CO)C8[C@H](O)C[C@@]7(C)[C@]5(C)CC6)OC[C@H](O)[C@@H]4O)O[C@H]3C)OC[C@H]2O)[C@H](O)[C@H](O)[C@H]1O (some centres undefined),-21.9% [at 6.55 µM]

row,SMILES,"activity change, negative = cytotoxicity"
1,CC1(C)CC2C(O)C3=C(CC(C)(O)C2C1)C(=O)OC3O (centres undefined),-1.12%
2,CC(C)=CC/C=C(/C)[C@H]1CC[C@]2(C)[C@@H]1[C@H](O)CC1[C@@]3(C)CC[C@H](O)C(C)(C)[C@@H]3[C@@H](O[C@@H]3O[C@H](CO)[C@@H](O)[C@H](O)[C@H]3O[C@@H]3O[C@@H](C)[C@H](O)[C@@H](O)[C@H]3O)C[C@]12C (some centres undefined),3.96% [at 25.3 µM]
3,O=C(/C=C/c1ccc(O)cc1)OCC1=C[C@@H](O)[C@@H]2C=CO[C@@H](O[C@@H]3O[C@H](CO)[C@@H](O)[C@H](O)[C@H]3O)[C@H]12,2.97% [at 25.3 µM]
4,O=C(O[C@H]1[C@@H]2C=CO[C@@H](O[C@@H]3O[C@H](CO)[C@@H](O)[C@H](O)[C@H]3O)[C@@H]2[C@@]2(CO)O[C@@H]12)c1ccc(O)c(O)c1,5.27% [at 25.3 µM]
5,O=C(O)C[C@H]1CCC(=O)[C@@H]1C/C=C\CCOC1OC(CO)C(O)C(O)C1O (some centres undefined),-1.45% [at 38.5 µM]
6,CC(=O)OC1C(O)C(C)=C(CCC(C)CC(=O)O)C2(C)CCCC(C)(C)C12 (centres undefined),0.813% [at 38.5 µM]
7,Cc1ncc([N+](=O)[O-])n1CC(O)CN1CCOCC1 (centres undefined),27.1%
8,COc1cc2c(cc1O)C1(Cc3ccc4c(c3C1=O)OCO4)N(C)CC2 (centres undefined),-0.246% [at 38.5 µM]
9,COC(=O)[C@H](CC1C=NC=N1)NCC12CC3CC(CC(C3)C1)C2 (some centres undefined),5.54%
10,CCOC(=O)c1ccc(N(C)c2csc(-c3ccccc3)n2)cc1,1.89%
11,C/C1=C\C[C@H](O[C@@H]2O[C@H](CO)[C@@H](O)[C@H](O)[C@H]2O)/C(C)=C/[C@H]2OC(=O)[C@H](C)[C@@H]2CC1,4.76% [at 25.3 µM]
12,COc1ccc(C(=O)O[C@H]2CC(C)=CC[C@@]3(C)[C@@H](OC(C)=O)C[C@@](O)(C(C)C)[C@H]23)cc1,3.07% [at 25.3 µM]
13,CC/C=C\C[C@H]1C(=O)C=C[C@@H]1CCCCCCCC(=O)O,17.2%
14,CC1CC(=O)C2=C(O1)OC1(C)CCC3C(C)(C)C=CC(=O)C3(C)C1C2 (centres undefined),20.1% [at 38.5 µM]
15,CC1(CO)CC2C(O)C(=O)C3(CO)CC3(C)C2C1 (centres undefined),8.58%
16,CCn1nnnc1NCc1ccc(C(C)C)cc1,-1.1%
17,CCNC(=O)CCC/C=C\C[C@@H]1[C@@H](/C=C/C(O)CCc2ccccc2)[C@@H](O)C[C@@H]1O (some centres undefined),9.43%
18,CN[C@@H]1[C@@H](O)[C@@H](O[C@@H]2[C@@H](O)[C@H](O[C@H]3O[C@H](CN)[C@@H](O)[C@H](O)[C@H]3O)[C@@H](N)C[C@H]2NC(=O)[C@@H](O)CN)OC[C@]1(C)O,17.2%
19,CC1(C)OC(=O)C(OCC2CC2)=C1c1ccc(S(C)(=O)=O)cc1,3.18%
